# Laboratory results reported in PubChem BioAssay (NCI).
# The panel holds about 83,000 compounds, 20% with a hit somewhere; the sample as a whole holds those more often.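 The endpoint reported here, percent growth, reads 100 for growth as untreated, 0 for no net growth and -100 for all cells dead.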 A number with no mark means an inactive call. Activity calls are given as the source filed them. How the source made its calls: active means growth percent below 10; inactive means the rest.
# Tested on: HL-60(TB) leukemia
# Experiment: NCI-60 one-dose screen, 48 h (100 = growth as untreated, 0 = no growth, -100 = all killed)
# Settings: 10 µM unless noted
row,SMILES,growth
1,Nc1n[nH]c2cccc(C#Cc3cccc(NC(=O)c4cc(F)cc(C(F)(F)F)c4)c3)c12,37.7%
2,Oc1[nH]c2ccccc2c1/C=c1/ccc2c(c1)N=C(c1ccc(C(F)(F)F)cc1)N=2,74.3%
3,CNC1=C([N+](=O)[O-])C(c2ccccc2O)C(C#N)=C(c2cccs2)O1 (stereo not given),75.1%
4,NC(=O)SCC(=O)Nc1ccc(S(N)(=O)=O)cc1,103%
5,CC(=O)Nc1c(Cl)cc2c(c1Cl)Cc1ccccc1-2,99.7%
6,CC(C)(C)c1ccc(O)c(C2CCCCC2)c1,67.4%
7,CCOC(=O)CCCn1c(-c2ccccc2)cc(-c2ccccc2)c(C#N)c1=O,77.9%
8,Nc1nc(-c2ccc(Cl)cc2)cc(-c2cc3ccccc3oc2=O)n1,125%
9,O=C(Nc1ccncc1)C(=O)c1cn(S(=O)(=O)c2cccc(Cl)c2F)c2ccccc12,68.5%
10,Clc1ccccc1-c1nc(Nc2nc3ccccc3s2)nc(C(Cl)(Cl)Cl)n1,32.9%
11,COc1ccccc1N1CCCCC1,101%
12,CCc1nc(C(N)=O)c(Nc2ccc(N3CCC(N4CCN(C)CC4)CC3)c(OC)c2)nc1NC1CCOCC1,9.89% (active)
13,Cc1cc(Cl)ccc1Nc1nc(C(F)(F)F)ccc1C(=O)N/N=C/c1ccccc1Cl,12.5%
14,CN1CCn2c(c(Sc3ccc(C(=O)NO)cc3)c3ccccc32)C1=O,-1.35% (active)
15,CC(C)[C@@H](C)/C=C/[C@@H](C)[C@H]1CCC2=C3C=CC4=CC(=O)CC[C@]4(C)[C@H]3CC[C@@]21C,93.9%
16,CC(=O)Nc1nc2c(c(N)c1C#N)C(c1cccc(Cl)c1)C1=C(CCCC1=O)N2c1sc2c(c1C#N)CCCC2 (stereo not given),5.89% (active)
17,COc1cc2c(c(OC)c1OC)CCc1cnoc1-2,114%
18,CCN(CC)Cc1cc(C=C2C(=O)NC(=S)NC2=O)cc(OC)c1O,106%
19,O=C1/C(=C/c2ccccn2)SC(=S)N1N1CCOCC1,97.2%
20,Nc1nc(-c2cc3c(cc2Cl)NC(=O)/C3=C/c2ccc(Cl)cc2)cs1,-11.7% (active)
21,CC(Br)c1nc2ccccc2cc1C(N)=O (stereo not given),104%
22,C[n+]1c2ccccc2nc2c(N)cc(N)cc21,74.7%
23,CCCCCCCCCCCCCCCCCCOc1ccccc1CC(=O)OCC[N+]1(C)CCCCC1,-5.08% (active)
24,O=C(Nc1cccc(Cl)c1)Oc1c(Cl)c(Cl)c(Cl)c(Cl)c1Cl,101%
25,Cc1c(C(=O)O)nnn1-c1nccs1,95.5%
